# Laboratory results: paper PMC7862700, “An all-to-all approach to the identification of sequence-specific readers for epigenetic DNA modifications on cytosine”
# Legend:
# Test in all cases: DAPPL (digital affinity profiling via proximity ligation, sequencing); 10 mM Tris-HCl pH 7.5, 50 mM NaCl, 1 mM DTT, 4% glycerol, room temperature, 30 min; GST-TFs on glutathione beads, 16-mer random dsDNA library, 0.1% formaldehyde crosslink after washing; high values mean tight binding
# [1] = molecular target: ETV5 (Homo sapiens, UniProt P41161 1-510); conditions: protein: recombinant; tags: N-terminal GST; dsDNA, one strand shown
# How it was run: (§1)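 Pools of DNA-barcoded human transcription factors, expressed in yeast as GST fusions on glutathione beads and combined with a tag-only sample, were incubated with 200 nmole of a 16-mer random double-stranded DNA library. Incubation took 30 min at room temperature in Tris/NaCl/DTT/glycerol buffer and was followed by washing, 0.1% formaldehyde crosslinking, proximity ligation (BsaI/T4 ligase, 1 h, 37 °C), PCR amplification and sequencing on an Illumina NextSeq500. Binding signal is the ratio of a hexamer's read frequency for a factor to its frequency for the tag-only sample.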
# [2] = molecular target: HSF1 (Homo sapiens, UniProt Q00613 1-529); conditions: protein: recombinant; tags: N-terminal GST; chain copies: 3; dsDNA, one strand shown
# How it was run: as §1
# [3] = molecular target: T1, SPIC (Homo sapiens, UniProt Q8N5J4 1-248); conditions: protein: recombinant; tags: N-terminal GST; dsDNA, one strand shown
# T1 sequence: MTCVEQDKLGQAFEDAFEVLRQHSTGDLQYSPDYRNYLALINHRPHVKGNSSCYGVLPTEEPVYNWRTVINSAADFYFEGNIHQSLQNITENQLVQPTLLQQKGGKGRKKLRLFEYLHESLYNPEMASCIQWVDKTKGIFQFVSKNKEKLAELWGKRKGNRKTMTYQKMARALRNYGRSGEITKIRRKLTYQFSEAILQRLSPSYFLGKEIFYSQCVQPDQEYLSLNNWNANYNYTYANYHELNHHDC
# How it was run: as §1
# [4] = molecular target: ELF4 (Homo sapiens, UniProt Q99607 1-663); conditions: protein: recombinant; tags: N-terminal GST; dsDNA, one strand shown
# How it was run: as §1
# [5] = molecular target: T2, ELK4 (Homo sapiens, UniProt P28324-2 1-405); conditions: protein: recombinant; tags: N-terminal GST; dsDNA, one strand shown
# T2 sequence: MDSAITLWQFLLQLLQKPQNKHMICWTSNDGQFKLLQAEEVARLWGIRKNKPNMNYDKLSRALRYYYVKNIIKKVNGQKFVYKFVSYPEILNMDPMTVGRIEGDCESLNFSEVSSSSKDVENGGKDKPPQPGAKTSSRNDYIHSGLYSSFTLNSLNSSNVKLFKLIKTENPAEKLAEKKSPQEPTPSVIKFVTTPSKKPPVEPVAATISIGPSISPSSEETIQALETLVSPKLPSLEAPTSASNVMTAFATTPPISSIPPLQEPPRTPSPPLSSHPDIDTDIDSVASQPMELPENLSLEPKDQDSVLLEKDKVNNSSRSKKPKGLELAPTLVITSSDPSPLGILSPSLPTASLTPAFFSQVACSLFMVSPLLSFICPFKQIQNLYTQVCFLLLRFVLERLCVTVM
# How it was run: as §1
# [6] = molecular target: T3, ETV2 (Homo sapiens, UniProt O00321 1-342); conditions: protein: recombinant; tags: N-terminal GST; dsDNA, one strand shown
# T3 sequence: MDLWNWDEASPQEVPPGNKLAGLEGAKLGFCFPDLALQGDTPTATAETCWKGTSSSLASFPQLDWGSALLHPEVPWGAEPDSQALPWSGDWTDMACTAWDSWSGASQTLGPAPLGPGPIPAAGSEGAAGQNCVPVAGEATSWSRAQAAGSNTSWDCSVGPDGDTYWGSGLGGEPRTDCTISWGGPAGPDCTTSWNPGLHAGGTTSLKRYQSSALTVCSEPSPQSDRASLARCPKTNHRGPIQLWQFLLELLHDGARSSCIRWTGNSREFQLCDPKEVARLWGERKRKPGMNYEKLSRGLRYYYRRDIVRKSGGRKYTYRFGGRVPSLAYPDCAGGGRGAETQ
# How it was run: as §1
# [7] = molecular target: T4, ELF3 (Homo sapiens, UniProt P78545 1-371); conditions: protein: recombinant; tags: N-terminal GST; dsDNA, one strand shown
# T4 sequence: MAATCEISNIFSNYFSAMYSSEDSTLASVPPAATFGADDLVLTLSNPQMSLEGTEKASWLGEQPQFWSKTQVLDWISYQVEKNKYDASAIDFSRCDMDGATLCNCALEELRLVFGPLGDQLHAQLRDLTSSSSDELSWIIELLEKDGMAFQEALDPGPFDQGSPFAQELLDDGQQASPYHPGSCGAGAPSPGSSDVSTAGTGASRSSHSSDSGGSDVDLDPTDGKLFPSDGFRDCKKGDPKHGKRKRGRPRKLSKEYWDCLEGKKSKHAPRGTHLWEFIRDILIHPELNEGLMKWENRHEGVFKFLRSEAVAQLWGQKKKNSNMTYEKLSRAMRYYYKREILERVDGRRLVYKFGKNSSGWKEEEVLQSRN
# How it was run: as §1
# [8] = molecular target: CRX (Homo sapiens, UniProt O43186 1-299); conditions: protein: recombinant; tags: N-terminal GST; dsDNA, one strand shown
# How it was run: as §1
# [9] = molecular target: ETV1 (Homo sapiens, UniProt P50549 1-477); conditions: protein: recombinant; tags: N-terminal GST; dsDNA, one strand shown
# How it was run: as §1
# [10] = molecular target: T5, ERF (Homo sapiens, UniProt P50548 1-548); conditions: protein: recombinant; tags: N-terminal GST; dsDNA, one strand shown
# T5 sequence: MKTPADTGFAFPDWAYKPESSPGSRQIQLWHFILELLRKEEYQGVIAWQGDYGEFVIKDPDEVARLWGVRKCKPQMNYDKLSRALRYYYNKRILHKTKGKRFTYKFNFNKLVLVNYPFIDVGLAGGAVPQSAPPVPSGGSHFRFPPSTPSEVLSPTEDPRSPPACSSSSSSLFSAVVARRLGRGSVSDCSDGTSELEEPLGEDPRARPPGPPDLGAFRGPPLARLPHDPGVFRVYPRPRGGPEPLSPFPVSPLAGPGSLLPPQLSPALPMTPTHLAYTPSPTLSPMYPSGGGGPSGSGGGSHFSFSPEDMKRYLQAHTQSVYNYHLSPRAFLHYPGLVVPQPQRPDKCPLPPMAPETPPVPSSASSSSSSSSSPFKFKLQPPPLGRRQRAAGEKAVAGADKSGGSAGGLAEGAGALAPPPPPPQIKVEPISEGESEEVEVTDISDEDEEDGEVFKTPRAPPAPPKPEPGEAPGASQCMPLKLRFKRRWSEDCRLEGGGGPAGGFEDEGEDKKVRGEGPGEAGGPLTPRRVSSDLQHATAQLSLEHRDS
# How it was run: as §1
# [11] = molecular target: T6, ETV3L (Homo sapiens, UniProt Q6ZN32 1-361); conditions: protein: recombinant; tags: N-terminal GST; dsDNA, one strand shown
# T6 sequence: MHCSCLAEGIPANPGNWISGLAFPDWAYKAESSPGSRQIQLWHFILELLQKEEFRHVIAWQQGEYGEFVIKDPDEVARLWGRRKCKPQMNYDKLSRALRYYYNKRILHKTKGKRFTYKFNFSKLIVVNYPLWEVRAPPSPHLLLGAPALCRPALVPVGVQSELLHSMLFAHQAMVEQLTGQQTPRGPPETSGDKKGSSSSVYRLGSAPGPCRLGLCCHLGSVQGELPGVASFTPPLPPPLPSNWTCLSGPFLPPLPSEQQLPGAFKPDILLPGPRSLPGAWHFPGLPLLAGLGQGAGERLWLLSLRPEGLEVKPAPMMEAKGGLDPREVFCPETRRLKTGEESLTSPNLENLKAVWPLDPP
# How it was run: as §1
# [12] = molecular target: T7, ETS2 (Homo sapiens, UniProt P15036 1-469); conditions: protein: recombinant; tags: N-terminal GST; dsDNA, one strand shown
# T7 sequence: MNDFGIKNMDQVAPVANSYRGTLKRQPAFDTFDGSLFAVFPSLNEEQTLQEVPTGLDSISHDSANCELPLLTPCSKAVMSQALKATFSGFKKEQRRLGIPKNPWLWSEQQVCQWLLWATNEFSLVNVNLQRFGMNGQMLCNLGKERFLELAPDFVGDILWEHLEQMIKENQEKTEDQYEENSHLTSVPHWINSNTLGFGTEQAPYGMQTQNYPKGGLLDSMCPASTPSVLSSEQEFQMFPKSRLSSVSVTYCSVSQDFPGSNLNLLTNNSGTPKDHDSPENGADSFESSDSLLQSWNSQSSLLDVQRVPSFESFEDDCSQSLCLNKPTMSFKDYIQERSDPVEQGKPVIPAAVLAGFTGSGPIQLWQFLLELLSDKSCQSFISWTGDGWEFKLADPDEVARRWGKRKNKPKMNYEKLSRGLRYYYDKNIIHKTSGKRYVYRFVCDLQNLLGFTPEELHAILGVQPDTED
# How it was run: as §1
# [13] = molecular target: T8, SPDEF (Homo sapiens, UniProt O95238 1-335); conditions: protein: recombinant; tags: N-terminal GST; dsDNA, one strand shown
# T8 sequence: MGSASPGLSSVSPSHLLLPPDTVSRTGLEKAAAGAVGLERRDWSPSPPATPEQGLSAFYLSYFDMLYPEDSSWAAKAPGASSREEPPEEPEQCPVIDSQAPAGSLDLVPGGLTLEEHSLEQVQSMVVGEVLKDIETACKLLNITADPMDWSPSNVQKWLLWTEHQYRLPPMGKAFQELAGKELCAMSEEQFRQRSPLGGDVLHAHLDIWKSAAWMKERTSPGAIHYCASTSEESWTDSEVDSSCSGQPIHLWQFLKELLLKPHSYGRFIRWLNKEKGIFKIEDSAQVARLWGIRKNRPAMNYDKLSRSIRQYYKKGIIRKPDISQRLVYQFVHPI
# How it was run: as §1
# [14] = molecular target: T9, ETV7 (Homo sapiens, UniProt Q9Y603 1-341); conditions: protein: recombinant; tags: N-terminal GST; dsDNA, one strand shown
# T9 sequence: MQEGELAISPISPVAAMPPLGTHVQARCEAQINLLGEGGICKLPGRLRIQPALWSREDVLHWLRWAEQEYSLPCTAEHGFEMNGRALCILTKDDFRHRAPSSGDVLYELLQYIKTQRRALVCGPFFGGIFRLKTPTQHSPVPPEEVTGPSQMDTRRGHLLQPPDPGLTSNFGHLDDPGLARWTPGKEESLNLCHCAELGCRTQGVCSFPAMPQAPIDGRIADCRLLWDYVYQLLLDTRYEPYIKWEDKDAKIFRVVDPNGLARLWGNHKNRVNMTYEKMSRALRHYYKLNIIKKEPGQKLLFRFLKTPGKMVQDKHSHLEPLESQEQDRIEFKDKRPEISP
# How it was run: as §1
# [15] = molecular target: T10, ELF5 (Homo sapiens, UniProt Q9UKW6-2 1-255); conditions: protein: recombinant; tags: N-terminal GST; dsDNA, one strand shown
# T10 sequence: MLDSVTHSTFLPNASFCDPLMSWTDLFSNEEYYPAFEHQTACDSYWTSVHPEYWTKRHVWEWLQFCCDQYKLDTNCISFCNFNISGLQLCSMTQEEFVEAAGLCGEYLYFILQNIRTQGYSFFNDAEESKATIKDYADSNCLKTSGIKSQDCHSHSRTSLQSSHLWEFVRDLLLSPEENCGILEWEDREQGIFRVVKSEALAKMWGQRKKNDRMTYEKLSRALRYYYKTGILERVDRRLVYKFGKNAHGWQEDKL
# How it was run: as §1
# [16] = molecular target: T11, ETV3 (Homo sapiens, UniProt P41162-2 1-143); conditions: protein: recombinant; tags: N-terminal GST; dsDNA, one strand shown
# T11 sequence: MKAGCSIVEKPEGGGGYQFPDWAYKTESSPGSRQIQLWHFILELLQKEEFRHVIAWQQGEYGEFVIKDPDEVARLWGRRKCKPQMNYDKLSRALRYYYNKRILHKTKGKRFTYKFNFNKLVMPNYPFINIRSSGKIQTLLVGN
# How it was run: as §1
# [17] = molecular target: ETV6 (Homo sapiens, UniProt P41212 1-452); conditions: protein: recombinant; tags: N-terminal GST; dsDNA, one strand shown
# How it was run: as §1
# Chain of ETV5 (P41161 whole entry, the tested form may be a part): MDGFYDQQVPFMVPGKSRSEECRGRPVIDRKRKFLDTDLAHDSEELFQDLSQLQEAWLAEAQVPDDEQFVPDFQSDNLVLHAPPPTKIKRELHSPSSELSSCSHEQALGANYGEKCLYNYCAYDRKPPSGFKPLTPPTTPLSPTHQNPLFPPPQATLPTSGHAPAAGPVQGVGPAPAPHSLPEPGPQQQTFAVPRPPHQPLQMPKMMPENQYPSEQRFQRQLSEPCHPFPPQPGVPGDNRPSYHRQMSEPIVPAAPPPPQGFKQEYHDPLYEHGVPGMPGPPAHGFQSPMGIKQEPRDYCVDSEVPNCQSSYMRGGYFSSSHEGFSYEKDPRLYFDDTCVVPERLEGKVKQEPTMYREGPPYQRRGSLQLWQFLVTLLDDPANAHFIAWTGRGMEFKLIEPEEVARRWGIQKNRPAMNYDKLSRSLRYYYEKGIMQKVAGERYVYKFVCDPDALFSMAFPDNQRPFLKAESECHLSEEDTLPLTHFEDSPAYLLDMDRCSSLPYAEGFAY
# Chain of ETV1 (P50549 whole entry): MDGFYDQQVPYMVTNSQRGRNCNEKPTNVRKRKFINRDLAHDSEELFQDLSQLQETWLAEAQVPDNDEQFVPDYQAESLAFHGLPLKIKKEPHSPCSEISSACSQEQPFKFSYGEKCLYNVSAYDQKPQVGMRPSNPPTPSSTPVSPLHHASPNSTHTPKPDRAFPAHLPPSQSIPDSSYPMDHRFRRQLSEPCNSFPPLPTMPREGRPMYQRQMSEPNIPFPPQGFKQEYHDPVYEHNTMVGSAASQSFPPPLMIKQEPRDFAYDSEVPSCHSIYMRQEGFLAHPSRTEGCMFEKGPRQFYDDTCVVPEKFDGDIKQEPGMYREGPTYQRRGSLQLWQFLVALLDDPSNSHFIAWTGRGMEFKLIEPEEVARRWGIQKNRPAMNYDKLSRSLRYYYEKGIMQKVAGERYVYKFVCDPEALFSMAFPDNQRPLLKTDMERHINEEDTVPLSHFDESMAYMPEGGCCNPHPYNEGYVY
# Chain of CRX (O43186 whole entry): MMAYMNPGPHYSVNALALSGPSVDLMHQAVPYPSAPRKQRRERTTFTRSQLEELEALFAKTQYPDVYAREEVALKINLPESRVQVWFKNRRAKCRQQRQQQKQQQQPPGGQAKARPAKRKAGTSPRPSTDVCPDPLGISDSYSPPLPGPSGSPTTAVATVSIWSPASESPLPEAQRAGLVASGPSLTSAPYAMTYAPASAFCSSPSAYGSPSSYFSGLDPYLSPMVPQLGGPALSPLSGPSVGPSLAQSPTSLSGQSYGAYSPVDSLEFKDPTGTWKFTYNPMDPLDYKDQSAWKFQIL
# Chain of ELF4 (Q99607 whole entry): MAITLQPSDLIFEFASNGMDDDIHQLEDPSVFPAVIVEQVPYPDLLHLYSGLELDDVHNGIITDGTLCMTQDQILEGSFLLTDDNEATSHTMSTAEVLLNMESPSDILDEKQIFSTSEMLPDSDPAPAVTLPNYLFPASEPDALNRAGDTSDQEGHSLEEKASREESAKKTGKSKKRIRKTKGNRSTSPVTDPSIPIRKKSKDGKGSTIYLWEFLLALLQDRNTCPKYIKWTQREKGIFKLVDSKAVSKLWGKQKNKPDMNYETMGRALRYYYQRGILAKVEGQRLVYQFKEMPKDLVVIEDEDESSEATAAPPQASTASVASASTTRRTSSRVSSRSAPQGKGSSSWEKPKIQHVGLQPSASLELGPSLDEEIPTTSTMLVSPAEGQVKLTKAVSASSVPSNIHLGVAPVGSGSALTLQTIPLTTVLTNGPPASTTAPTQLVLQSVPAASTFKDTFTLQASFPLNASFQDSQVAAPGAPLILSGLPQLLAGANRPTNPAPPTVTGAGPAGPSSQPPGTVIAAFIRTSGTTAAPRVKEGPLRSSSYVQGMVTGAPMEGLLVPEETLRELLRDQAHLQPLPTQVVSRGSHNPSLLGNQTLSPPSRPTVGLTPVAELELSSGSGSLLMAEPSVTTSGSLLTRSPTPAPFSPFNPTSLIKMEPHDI
# Chain of HSF1 (Q00613 whole entry): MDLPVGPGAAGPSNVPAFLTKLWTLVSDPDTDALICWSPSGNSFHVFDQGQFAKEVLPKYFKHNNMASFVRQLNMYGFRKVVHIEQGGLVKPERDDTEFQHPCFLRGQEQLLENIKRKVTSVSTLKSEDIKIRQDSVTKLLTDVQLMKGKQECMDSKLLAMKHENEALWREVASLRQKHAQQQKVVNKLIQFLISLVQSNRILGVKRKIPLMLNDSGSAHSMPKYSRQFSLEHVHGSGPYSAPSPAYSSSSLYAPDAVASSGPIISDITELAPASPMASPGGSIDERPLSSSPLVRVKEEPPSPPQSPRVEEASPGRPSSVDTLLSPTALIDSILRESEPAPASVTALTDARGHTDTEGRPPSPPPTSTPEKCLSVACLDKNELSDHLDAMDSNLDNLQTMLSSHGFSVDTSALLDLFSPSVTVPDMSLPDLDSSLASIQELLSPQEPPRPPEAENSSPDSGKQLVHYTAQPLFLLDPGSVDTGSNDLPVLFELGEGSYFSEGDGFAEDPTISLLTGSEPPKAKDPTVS
# Chain of ETV6 (P41212 whole entry): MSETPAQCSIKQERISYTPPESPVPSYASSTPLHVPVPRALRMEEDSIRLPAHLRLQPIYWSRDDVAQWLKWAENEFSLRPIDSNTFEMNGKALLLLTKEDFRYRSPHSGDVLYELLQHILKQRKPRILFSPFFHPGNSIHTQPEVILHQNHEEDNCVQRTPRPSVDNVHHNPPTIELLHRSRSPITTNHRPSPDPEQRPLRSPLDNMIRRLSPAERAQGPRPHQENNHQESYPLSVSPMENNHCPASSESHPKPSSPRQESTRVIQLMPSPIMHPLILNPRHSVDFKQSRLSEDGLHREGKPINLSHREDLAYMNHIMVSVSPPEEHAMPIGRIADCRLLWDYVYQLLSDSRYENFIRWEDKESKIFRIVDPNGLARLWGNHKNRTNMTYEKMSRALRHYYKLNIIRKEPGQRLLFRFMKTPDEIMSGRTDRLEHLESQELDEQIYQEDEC
sequence,measurement,setting,value
TAATGT,binding signal,[1],"1.14 fold enrichment (6-mer frequency, TF over GST control)"
same,binding signal,[2],"1.19 fold enrichment (6-mer frequency, TF over GST control)"
same,binding signal,[3],"1.21 fold enrichment (6-mer frequency, TF over GST control)"
same,binding signal,[4],"1.11 fold enrichment (6-mer frequency, TF over GST control)"
same,binding signal,[5],"1.19 fold enrichment (6-mer frequency, TF over GST control)"
same,binding signal,[6],"1.08 fold enrichment (6-mer frequency, TF over GST control)"
same,binding signal,[7],"1.04 fold enrichment (6-mer frequency, TF over GST control)"
same,binding signal,[8],"1.5 fold enrichment (6-mer frequency, TF over GST control)"
same,binding signal,[9],"1.16 fold enrichment (6-mer frequency, TF over GST control)"
same,binding signal,[10],"1.06 fold enrichment (6-mer frequency, TF over GST control)"
same,binding signal,[11],"1.11 fold enrichment (6-mer frequency, TF over GST control)"
same,binding signal,[12],"1.09 fold enrichment (6-mer frequency, TF over GST control)"
same,binding signal,[13],"1.12 fold enrichment (6-mer frequency, TF over GST control)"
same,binding signal,[14],"1.19 fold enrichment (6-mer frequency, TF over GST control)"
same,binding signal,[15],"1.07 fold enrichment (6-mer frequency, TF over GST control)"
same,binding signal,[16],"1.05 fold enrichment (6-mer frequency, TF over GST control)"
same,binding signal,[17],"1.09 fold enrichment (6-mer frequency, TF over GST control)"
